A selection: hits, their analogues and other compounds. The true share with any hit is near 21%.
CHX counter: counter-screen for Shiga toxin inhibitors: cycloheximide protein synthesis inhibition. cell reporter, cycloheximide protein synthesis inhibition counterscreen. max response, %. actives 12% (n = 300,000); in the data active = max response mostly above about 13%, no sharp cut-off; inactive = mostly below about 14%; also: read at 38.3 µM for the half of the compounds with a filed dose; 0% is about no effect
Shiga inhibitor: blocks Shiga toxin action in Vero cells; AID 2315; Vero cells, Shiga toxin protein synthesis inhibition reporter; inhibition, % at 38.7 µM; actives 9.2% (n = 290,000); in the data active = inhibition mostly above about 28%, no sharp cut-off; inactive = mostly below about 43%; also: 0% is about no effect
HCMV inh: blocks human cytomegalovirus replication; AID 1259415; actives 4.5% (n = 410,000); HFF cells, HCMV-luciferase reporter, 72 h; hits give low values; activity change, negative = inhibition, % at 57.5 µM; in the data active = activity change below about -60%; inconclusive = no clear call, values can overlap the other calls; inactive = above about -39%; also: % is scaled to controls: 0 for no effect and ±100 for the full control effect
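Cell-based, HFFs, 1000 cells/well, 16 h 37C; cpds in DMSO + HCMV-luc, MOI 1 PFU/cell; 72 h 37C; OneGlo luminescence after 5 min RT; norm. to buffer vs Salinomycin 10uM.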
Pf growth 96h: P. falciparum growth inhibition at 96 hour, primary screen for plastid delayed-death inhibitors. P. falciparum luciferase reporter growth, 96 h. Potency, µM (titrated, usually from 28.7 µM), for inactives: top-dose activity change, negative = inhibition, usual class: inhibitors. actives 6.9% (n = 320,000); also: potency is read from the fitted curve at half-maximal effect; % is scaled to controls: 0 for no effect and ±100 for the full control effect
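Two-generation exposure (96 h) targets delayed-death phenotype. Reporter parasites carrying integrated firefly luciferase, in red cells at 2% hematocrit and 0.05% parasitemia final, kept at 37 C, 5% CO2; luminescence loss indicates inhibition.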
Pf growth 48h: inhibits P. falciparum growth in the first generation, 48 h | P. falciparum luciferase growth in erythrocytes, 48 h | Potency, µM (doses to about 28.7 µM), without a hit: at the top dose activity change, negative = inhibition, usual class: inhibitors | actives 5.9% (n = 310,000); also: potency is read from the fitted curve at half-maximal effect; % is scaled to controls: 0 for no effect and ±100 for the full control effect
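Erythrocytes infected with P. falciparum carrying an integrated firefly luciferase reporter (2% hematocrit, 0.1% parasitemia final) were exposed to compounds in RPMI 1640 with 0.5% Albumax at 37 C, 5% CO2. Growth inhibition was scored as reduced luminescence.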
HCV inh: HCV inhibition. AID 651820. actives 3.4% (n = 340,000). Potency, µM (highest dose often 41.8 µM), for the others: at the top dose activity change, negative = inhibition, most hits filed as inhibitors. Huh7.5.1 HCVcc-Cre infection, luciferase reporter, 44 h; also: potency is read from the fitted curve at half-maximal effect; % is scaled to controls: 0 for no effect and ±100 for the full control effect
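Luciferase read-out (15 sec integration) after a 15 min room-temperature substrate step quantifies HCVcc-Cre infection. Cells, 1,000 per well, had compound added 4 h post-plating, then virus at ~0.5 moi, and were cultured 44 h.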
* = called active by the depositor; i = inactive; ? = inconclusive; . = no result shown; + = active, no number; [ ] = dose if it differs, or a comment. Unless noted, calls follow the shape of the dose curve; as a rule, active = well fitted inhibition curve with a large enough effect; inconclusive = small, poorly fitted or top-dose-only effect, or another doubt; inactive = no such curve, though single readings can be large or run the other way.

SMILES	CHX counter	Shiga inhibitor	HCMV inh	Pf growth 96h	Pf growth 48h	HCV inh
OC(c1ccccc1)c1nc(-c2csc3ccccc23)cs1 (centres undefined)	.	.	73	.	.	.
CCc1ccc(N2C(=O)C3C4C=CC(CC4)C3C2=O)cc1 (centres undefined)	12	48*	-8	205%	?	1%
CCCN(CC(=O)Nc1ccccc1OC)C(=O)c1cc(-c2cccs2)nn1-c1ccccc1	.	.	-15	?	?	?
O=C(CCc1nnc2n(CCc3ccccc3)c(=O)c3ccccc3n12)NCCCN1CCCCC1	-1	17	0	3.7µM*	-18%	-23%
C=CCNC(=S)Nc1sc2c(c1C(N)=O)CCCC2	15*	56	-7	2%	7%	?
O=C(Nc1cccc(-c2cn3cccnc3n2)c1)c1ccc2c(c1)OCO2	9	14	37	1.3µM*	-16%	?
CC(C)COc1ccc(CN=C(N)N=C(N)N)cc1Cl	1	-4	-76*	?	2.9µM*	?
OCc1cccc(-c2csc(C(O)c3ccccc3)n2)c1 (centres undefined)	.	.	162	.	.	.
CC(C)c1ccc(N=c2c([N+](=O)[O-])nn(-c3ccc4c(c3)OCCO4)n2O)cc1	14*	17	-1	?	10µM*	-18%
CC(C)C[C@H](NC(=O)N1CC(=O)Nc2ccccc21)C(=O)N[C@@H](Cc1ccccc1)C(=O)O	-1	-5	-6	?	36%	25%
O=C(CSc1ccc(Cl)cc1)NC(=O)NC1CCCC1	.	.	-25	-2%	-2%	-17%
COc1ccc(C(=O)Nc2c(N)nc(SCC(=O)Nc3ccc(NC(C)=O)cc3)[nH]c2=O)cc1OC	-1	-3	-16	10µM*	-25%	9%
COc1c(Cl)cccc1NC(=O)c1c(NC(=O)Cc2ccccc2)sc2c1CCCC2	9	2	.	.	.	.
Nc1c2c(nc3sc4c(c13)CCCC4)CCCCCC2	2	15	65	35%	10%	-9%
CC1=C/C(=N\NC(=O)c2cccs2)CC(C)(C)C1	4	18	?	?	-12%	-5%
Cc1ccc(-c2nc(N3CCOCC3)sc2C(=O)N2CCOCC2)cc1	11	24*	-5	14%	12%	19%
C/C(=N\NC1=NCCN1)c1ccccc1	0	0	41	?	-30%	0%
O=C(c1ccc(Cl)cc1)c1cnc(Nc2ccccc2Cl)s1	50*	120*	102	i	230%	?
O=C(/C=C/c1ccc2c(c1)OCO2)N1CCN(c2n[nH]c(=O)[nH]c2=O)CC1	-2	-6	-26	-21%	-8%	-11%
CCOC(CNc1c([N+](=O)[O-])c(=O)n(C)c(=O)n1C)OCC	-2	-8	18	5%	-1%	15%
CN(c1cccc(Cl)c1)S(=O)(=O)c1cccc(C(=O)Nc2ccc3c(c2)CCC3)c1	30*	47*	-87*	?	?	6.3µM*
NC(=O)CC(NC(=O)Cc1cccc2ccccc12)c1ccc(N2CCC(N3CCCC3)CC2)c([N+](=O)[O-])c1 (centres undefined)	-1	-2	-15	57%	32%	0%
COc1ccc2c(c1)C(=NO)c1cc(OC)ccc1-2	18*	22*	?	.	15%	8.9µM*
COc1cc(C(=O)Nc2ccc(-c3nnc(-c4ccco4)o3)cc2)cc(OC)c1OC	21	19	33	53%	?	?
COCCNc1nnnc2c1sc1nc(N3CCOCC3)c3c(c12)CCCC3	-3	-3	.	11%	?	.
SMILES	CHX counter	Shiga inhibitor	HCMV inh	Pf growth 96h	Pf growth 48h	HCV inh
CC1CCCC(C)N1C(=O)CSc1nc2ccccc2s1 (centres undefined)	35*	126*	122	.	-9%	?
CCCNC(=O)c1ccc(N2CCC3(CC2)CC(c2ccccc2)=NO3)c(NC(=O)c2cccc(OC)c2)c1	1	-3	1	2.1µM*	?	?
Cc1ccc(C(=O)Nc2cc(Cl)ccc2Oc2ccccc2)cc1[N+](=O)[O-]	-2	10	87	?	13µM*	-6%
COC(=O)C(c1ccccc1)(c1cn(C)c2ccccc12)C(Nc1ccccc1)c1ccc(Br)cc1 (centres undefined)	.	.	-19	.	.	.
COCC(=O)N1[C@@H]2Cn3c(ccc(Br)c3=O)[C@H]1[C@@H](C(=O)OC)[C@@H]2CO	.	.	-8	.	.	.
CC1CCN(C(=O)CNC(=O)c2ccc(Cl)cc2Cl)CC1	27*	50*	30	94%	.	6%
CCCc1cc(=O)oc2c3c(c4c(c12)OC(C)(C)C=C4)OC(C)C(C)C3O (centres undefined)	-2	-6	-77*	10µM*	?	10µM*
Cn1c(/C(C#N)=C/C2CC=CCC2)nc2ccccc21 (centres undefined)	9	-7	-16	.	?	5%
COC(=O)C1=CN(c2ccc(C)cc2)C(N)=C(C#N)C1c1ccc(OC)cc1 (centres undefined)	.	.	-27	.	.	.
Cc1ccc(S(=O)(=O)N(C)Cc2ccc(-c3nnc4n3CCC4)cc2)cc1	-4	22	17	11%	10µM*	4%
COC(=O)c1c(C)[nH]c(C(=O)OCC(=O)c2ccc(C)s2)c1C	.	.	52	.	.	11µM*
O=C(CNS(=O)(=O)c1cccc2nsnc12)NCCc1ccccc1	-2	-3	-27	-6%	9%	2%
CCN(CC(=O)Nc1ccc(NC(C)=O)cc1)C(=O)c1cc(CN2C(=O)c3ccccc3C2=O)ccc1OC	.	.	-2	13%	-1%	-5%[8.37 µM]
CC1CCN(C(=O)CSC2=NS(=O)(=O)c3cc(F)ccc3N2)CC1	.	.	-9	?	6%	18%
COc1ccc2nc(N/C(N)=N/C(=S)Nc3ccc(C)c(C)c3)nc(C)c2c1	3	-9	.	?	2%	4µM*
COC(=O)N/N=C/c1ccc(OCCSc2ccc(Cl)cc2)c(OC)c1	2	-46	-27	?	?	?
NS(=O)(=O)c1ccc(CNC(=O)C(c2ccccc2)c2ccccc2)cc1	-1	13	-6	16%	7%	12%
O=C(Nc1sc2c(c1C(=O)O)CCCC2)c1ccccc1Cl	4	.	-7	-22%	-3%	-21%
O=C(/C=C/c1ccc(S(=O)(=O)N2CCOCC2)cc1)N1CCN(c2ccccc2)CC1	-3	-5	?	-17%	?	2µM*
COCC1CCN(C(=O)c2ccc3oc(CCCc4ccccc4)nc3c2)C1 (centres undefined)	29*	39	70	3.7µM*	-24%	-25%
Oc1[nH]c2ccccc2c1C=Nc1ccc2c(c1)OCO2	65*	68*	69	?	45%	?
O=C(CSc1c(F)c(F)cc(F)c1F)Nc1ccc(C2SCCS2)cc1	2	-13	-28	-12%	-4%	?
COc1ccc(N(CC(=O)NC2CCCCC2)C(=O)c2ccc(C)s2)cc1OC	4	-8	-35	-1%	-24%	-4%

Screening results: PubChem BioAssay, National Center for Advancing Translational Sciences (NCATS)
